Each structure is given as a SMILES string. In all, about 360,000 compounds went through this assay and about 17,000 (4.7%) were called active. Inconclusive results (about 5%) are left out. This is one part of a sample in which actives are shown more often than they occur. Values without a mark were called inactive. Rule as the data show it: active = activity change below about -50%; inconclusive = mostly about -30% to -49%; inactive = weaker than that.
% is scaled to controls: 0 for no effect and ±100 for the full control effect.

This assay in a line: qHTS for Inhibitors of Inflammasome Signaling: IL-1-beta AlphaLISA Primary Screen. The settings on record: THP-1 LPS/ATP IL-1B secretion, 16 h; at 57.5 µM, hits give low values. An excerpt:
Inflammasomes are a set of intracellular multi-protein complexes that enable autocatalytic activation of inflammatory caspases and drive the innate immune response to counter harmful agents. […] A qHTS assay, based on AlphaLISA technology, was developed to screen the Molecular Libraries Small Molecule Repository (MLSMR) to look for novel inflammasome inhibitors. The assay detects IL-1B using AlphaLISA anti-IL-1B acceptor and donor beads. A decreased emission signal, indicating reduced IL-1B secretion, is the desired outcome for this assay. NIH Chemical Genomics Center [NCGC] NIH Molecular Libraries Probe Centers Network [MLPCN] MLPCN Grant: MH095513 Assay Provider: Shyam Biswal Ph.D., Johns Hopkins University Immunity. 2012 Jul 27;37(1):85-95. PMID: 22819042 [2] Curr Pharm Des. 2012;18(16):2320-8. PMID: 22390695
Three microliters containing 3000 THP-1 cells were dispensed into the wells of solid, white, tissue culture treated Greiner 1,536-well plates. Library compounds and positive control, Glyburide, were pin-transferred (23 nL) by a Kalypsys pin-tool equipped with a 1,536-pin array, resulting in final compound concentration ranges of 2.5 nM to 57.5 uM. After 1 hr of cell culture incubation (37 °C, 5% CO2), 1 microL of 1 microg/mL lipopolysaccharide (250 ng/mL, final) and 5 mM ATP (1.25 mM, final) were added to stimulate the cells. After 16 hr of cell culture incubation with the compounds, 1.5 uL of anti-IL-1B acceptor beads (6 ug/mL, final) and biotinylated antibody (0.6 nM, final) were added to the plate, followed by a 1 hr incubation at ambient temperature. To detect the secreted IL-1B, 1.5 uL of AlphaLISA SA-Donor beads (24 ug/mL, final) were added, followed by 30 min of incubation in the dark at ambient temperature. The AlphaLISA signal was read by a PerkinElmer EnVision plate reader with an ultrasensitive luminescence detector and 1536 Plate HTS AlphaScreen aperture (excitation of 680nm and emission of 615nm).
`CC1(C)C2CCC1(C)C(OC(=O)c1ccc(O)cc1)C2` (stereo unspecified): the activity change was 9.54%. The result for `Cc1ccc(C(CNC(=O)Nc2ccccc2)N2CCN(C)CC2)cc1` (stereo unspecified) reads -19.3%; that for `Oc1cccc(C2c3[nH]c4ccccc4c3CCN2Cc2cnn(-c3ccccc3)c2)c1` (stereo unspecified), -64% (active). As to `CCCCn1nnnc1C(c1cc2ccccc2o1)N(C)Cc1ccc(Cl)c(Cl)c1` (stereo unspecified), the activity change is 1.13%. For `CCCCCc1c(-c2ccc(OC)c(OC)c2)ncn1CCc1ccccc1OC`, the activity change was -71.5% (active). To `COC(=O)CCCCC1=CCC2C(=O)C=C(O)C2C1` (stereo unspecified) belongs 46.8%. For `O=c1ccnc(Nc2ccc(Cl)cc2)[nH]1`, the activity change is 0%.

Turning to `O=C(Nc1ccc(C(=O)O)cc1)/C(=C/c1ccc([N+](=O)[O-])cc1)NC(=O)c1ccccc1`, the activity change is -62.1% (active). As for `Cc1cccc(C2c3[nH]c4ccccc4c3CCN2C(=O)c2cc(-c3cccn3C)n[nH]2)n1` (stereo unspecified), the activity change is -60% (active). To `CN(C)c1ccc(/C=N/Nc2cc(N3CCOCC3)nc(N3CCOCC3)n2)cc1` belongs -1.5%; to `Cc1cc([N+](=O)[O-])ccc1NS(=O)(=O)c1ccccc1`, 26.9%. To `OCCNc1nc2ccccc2n1-c1ncnc2sc3c(c12)CCC3` belongs 20.3%; to `CC[C@@]12C(=O)N(c3ccccc3)C(=O)N1[C@H](c1ccc(Br)cc1)[C@@H]1C(=O)N(C(C)(C)C)C(=O)[C@@H]12`, 12%; to `COCc1ccc(C(=O)N2CCc3c([nH]c4ccccc34)C2c2ccccn2)s1` (stereo unspecified), -55.4% (active).

On to `C=CCn1c(=O)n(C)c2c(=O)n(C)c(=O)n(C)c21`, for which the activity change is -2.57%. To `CCNc1c(NS(=O)(=O)c2ccc(C3CCCCC3)cc2)c(=O)oc2ccccc12` belongs 29.7%; to `O=C(NCc1nnc(SCC(=O)N2CCCCCC2)o1)c1ccc(F)cc1`, 22.8%; to `COC(=O)C1NN=C(C(=O)c2ccc(Br)cc2)C1c1cccc(Br)c1` (stereo unspecified), 19.6%. As for `COc1ccc(-n2c(-c3ccc(Cl)cc3)n[nH]c2=S)c(OC)c1`, the activity change is -15.4%. To `COc1ccc(N2c3ccccc3CN(Cc3ccccc3)[C@@H](C)[C@H]2Cc2ccc(-c3ccccc3)cc2)cc1` belongs 43%; to `CC1CN(C(=O)c2ccc([N+](=O)[O-])s2)CC(C)O1` (stereo unspecified), 22.4%. The result for `CC(=O)Nc1cc(-c2ccc(N3CCN(C)CC3)cc2)cn2c(-c3ccc(F)cc3)cnc12` reads -91.8% (active); that for `CCCC(=O)Nc1ncnc2c1ncn2[C@@H]1O[C@@H]2OP(=O)(O)OC[C@H]2[C@H]1OC(=O)CCC`, 0%. The result for `CN(Cc1ccccc1)C(=O)[C@@H]1CCCN1C(=O)[C@@H]1CCCN1C(=O)c1c(F)cccc1F` reads 32.8%; that for `CCOC(=O)c1cc(-c2sc(NC(=O)c3ccccc3)nc2C)n(Cc2ccccc2)n1`, -3.85%.

For `O=C(NCc1ccco1)/C(=C\c1cccc([N+](=O)[O-])c1)NC(=O)c1ccco1`, the activity change was 29.6%. `O=C(Nc1ccccc1F)c1cc(S(=O)(=O)N2CCCCC2)cs1`: the activity change is 6.67%. With `Cc1cc(C)cc(C(=O)NC(CC(N)=O)c2ccc(N3CCC(N4CCCCC4)CC3)c([N+](=O)[O-])c2)c1` (stereo unspecified), the activity change is -16.2%.

With `COc1ccc(S(=O)(=O)N(C)CC(=O)N2CCCC2)cc1`, the activity change is -1.23%. To `CCC(=O)N1CCc2cc(Br)c(S(=O)(=O)NCCN3CCCCC3CC)cc21` (stereo unspecified) belongs -5.22%; to `CCOC(=O)CC1C(=O)NCCN1c1nc2c(C)cccn2c(=O)c1/C=C1\SC(=S)N(C(C)CC)C1=O` (stereo unspecified), -79.5% (active).

On to `CCN(CC)CCN(C)C(c1ccnc2ccccc12)c1nnnn1-c1ccc2c(c1)OCCO2` (stereo unspecified), for which the activity change was -3.67%. The result for `COc1cc2c(cc1OC)C(c1cccc([N+](=O)[O-])c1)=NCC2` reads -7.18%; that for `COc1ccc(S(=O)(=O)N(C)C[C@H]2OCc3cnnn3CCCC(=O)N([C@H](C)CO)C[C@H]2C)cc1`, -20%. The result for `O=C(Nc1ccccc1Cl)/C(Cl)=C(\Cl)S(=O)c1ccccc1` (stereo unspecified) reads -103% (active); that for `CCn1ccnc1CN(C)C(=O)c1cc(COc2ccc(-n3cncn3)cc2)on1`, 21.7%; that for `CCOC(=O)C1(Cc2ccc(Cl)cc2)CCN(C(=O)C2=NNC(=O)CC2)CC1`, 5.99%. Regarding `CC(C)c1ccc(CC(=O)N2CCC2(C)C(=O)NS(=O)(=O)c2ccc(C(C)(C)C)cc2)cc1` (stereo unspecified), the activity change was 19.2%. To `O=c1oc(/C=C/c2ccccc2)nc2ccccc12` belongs -0.257%. Consider `Fc1ccc(N2N=C(c3cccs3)CC2c2ccco2)c(F)c1` (stereo unspecified), for which the activity change is 5.22%.

Turning to `C=CC(=O)OCCOCCOCCOCCOC(=O)C=C`, the activity change was -108% (active). To `NC(=O)C1(N2CCCCC2)CCN(C2CC(=O)N(Cc3ccc(N4CCCC4=O)cc3)C2=O)CC1` (stereo unspecified) belongs -8.36%; to `CC(NC(=O)COc1ccccc1)C(=O)NC1=NCCS1` (stereo unspecified), -56.1% (active); to `O=C(NCc1ccccn1)Nc1ccc(Cl)cc1`, -6.13%. The result for `CCN(CC)c1ccc(C(=O)N/N=C(\C)c2cccc(OC)c2)cc1` reads 96.6%; that for `COc1ccccc1OCC(=O)OCc1cc(-c2ccco2)on1`, 1.02%.

For `COc1cc(N/C=C2\CC(=O)NC(C)=C2C#N)cc(OC)c1OC`, the activity change was 18.8%. To `CCCc1c(C)nc2scc(-c3ccc(Cl)cc3)n2c1=O` belongs 26.4%. With `O=C(c1ccc(OC2CCN(Cc3ccccn3)CC2)cc1)N1CCCCCC1`, the activity change was 2.11%. For the compound `CC1CN/C(=C\C(=O)c2ccc(Br)cc2)C(=O)N1` (stereo unspecified), the activity change was -2.3%.

Regarding `O=C(Nc1cccc(F)c1)NC1CCCc2ccccc21` (stereo unspecified), the activity change was -9.52%. To `C=CCn1c(CC(=O)Nc2cccc(OC)c2)nnc1SCC(=O)NC1CCCCC1` belongs -18.6%. Turning to `Cc1ccc(NC(=O)O/N=C/c2cccc([N+](=O)[O-])c2)cc1`, the activity change is -1.61%.

Turning to `COc1ccccc1Cc1c(-c2ccc(Cl)cc2)nc2c3ccccc3ccn12`, the activity change was 4.19%. The result for `CC(C)(CCl)C(=O)Nc1ccc(Sc2ccc(F)cc2)cc1` reads -12.9%; that for `COc1ccc(-c2[nH]ncc2/C=N/NC(=O)c2cc(Br)ccc2O)c(OC)c1`, 86.3%.

Source of the values: PubChem BioAssay AID743279 (National Center for Advancing Translational Sciences (NCATS), 2014).
